Reference: publication PMC5540273 (PLoS ONE, 2017)

Assays:
Details in all cases: concentration: 1 μM, replicates: in singlicate; n = 1
PAK4 = test system: PAK4
PAK6 = test system: PAK6
PAK7 = test system: PAK7
PCTK1 = test system: T1, PCTK1
T1 construct: gene CDK16

PCTK2 = test system: T2, PCTK2
T2 construct: gene CDK17

PCTK3 = test system: T3, PCTK3
T3 construct: gene CDK18

PDGFRA = test system: PDGFRA
PDGFRB = test system: PDGFRB
PDPK1 = test system: PDPK1
PFTAIRE2 = test system: PFTAIRE2
PFTK1 = test system: T4, PFTK1
T4 construct: gene CDK14

PHKG1 = test system: PHKG1
PHKG2 = test system: PHKG2
PIK3C2B = test system: PIK3C2B
PIK3C2G = test system: PIK3C2G
PIK3CA = test system: PIK3CA
PIK3CB = test system: PIK3CB
PIK3CD = test system: PIK3CD
PIK3CG = test system: PIK3CG
PIK4CB = test system: T5, PIK4CB
T5 construct: gene PI4KB
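Further: KINOMEscan kinase panel screen.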

Row | Structure (SMILES) | %Inh (PAK4) | %Inh (PAK6) | %Inh (PAK7) | %Inh (PCTK1) | %Inh (PCTK2) | %Inh (PCTK3) | %Inh (PDGFRA) | %Inh (PDGFRB) | %Inh (PDPK1) | %Inh (PFTAIRE2) | %Inh (PFTK1) | %Inh (PHKG1) | %Inh (PHKG2) | %Inh (PIK3C2B) | %Inh (PIK3C2G) | %Inh (PIK3CA) | %Inh (PIK3CB) | %Inh (PIK3CD) | %Inh (PIK3CG) | %Inh (PIK4CB)
1 | CC(=O)Nc1ccc(COc2ccc(Nc3ccnc4cc(-c5ccccn5)ccc34)cc2)cc1.Cl [GW440148] | 0% | 13% | 15% | 1% | 17% | 18% | 99.1% | 100% | 0% | 26% | 25% | 0% | 0% | 0% | 0% | 2% | 100% | 7% | 14% | 16%
2 | C[C@@H](Oc1cc(-n2cnc3ccc(NC(=O)NC(C)(C)C)cc32)sc1C(N)=O)c1ccccc1Cl [GSK346294] | 0% | 2% | 29% | 0% | 9% | 14% | 4% | 22% | 0% | 11% | 24% | 0% | 13% | 0% | 0% | 3% | 5% | 0% | 6% | 0%
3 | NS(=O)(=O)CCc1cccc(Nc2nccc(-c3c(-c4cccc(NC(=O)c5c(F)cccc5F)c4)nn4ccccc34)n2)c1 [GSK336735] | 0% | 16% | 4% | 10% | 0% | 23% | 90.1% | 100% | 1% | 25% | 26% | 0% | 4% | 0% | 0% | 0% | 0% | 0% | 0% | 0%
4 | CCc1ccnc(/C=C/c2n[nH]c3cc(Sc4ccccc4C(=O)NC)ccc23)c1 | 3% | 0% | 0% | 10% | 0% | 2% | 99.8% | 100% | 0% | 0% | 8% | 17% | 6% | 0% | 0% | 0% | 0% | 10% | 0% | 0%
5 | COc1cc2c(cc1OCCN1CCN(C)CC1)ncc1c3ccc(C#N)cc3[nH]c21 | 7% | 18% | 4% | 0% | 12% | 4% | 97.7% | 94.7% | 0% | 58% | 18% | 98.2% | 99.8% | 0% | 25% | 0% | 0% | 0% | 0% | 0%
6 | CC(C)Oc1ccc2c(-c3ccnc(Nc4ccc(N5CCN(C)CC5)cc4)n3)cnn2n1 [GW696155] | 47% | 56% | 44% | 99.3% | 93.5% | 60% | 55% | 97.2% | 27% | 34% | 55% | 51% | 84% | 0% | 0% | 0% | 21% | 45% | 30% | 33%
7 | CCn1cnc2c(N)ncnc21 [GW345098] | 6% | 13% | 11% | 0% | 0% | 0% | 0% | 24% | 11% | 3% | 2% | 4% | 13% | 27% | 31% | 29% | 0% | 0% | 21% | 1%
8 | O=C(NOCC1CC1)c1ccc(F)c(F)c1Nc1ccc(I)cc1Cl | 0% | 0% | 3% | 0% | 0% | 1% | 0% | 8% | 0% | 0% | 0% | 0% | 0% | 0% | 0% | 15% | 0% | 0% | 0% | 100%
9 | Cc1nnc(-c2ccc3ncc(-c4ccc(S(C)=O)cc4)n3c2)o1 (centres unmarked) | 0% | 0% | 5% | 14% | 0% | 0% | 42% | 80% | 0% | 0% | 0% | 20% | 0% | 13% | 28% | 3% | 64% | 0% | 3% | 0%
10 | Nc1nccc(-c2c(-c3ccc(F)cc3)ncn2C2CCN(CC(F)(F)F)CC2)n1 [SB-236560] | 16% | 0% | 0% | 1% | 0% | 0% | 3% | 0% | 0% | 23% | 0% | 0% | 0% | 5% | 53% | 0% | 18% | 0% | 66% | 46%
